Hits are enriched below; roughly 1.5% of the tested compounds scored in any of these assays.
PrPC surface inh – inhibitors of human cell surface prion protein PrPC; TR-FRET read-out; P04156; inhibition, % at 13.8 µM; 0.43% of 370,000 active; in the data active = inhibition above about 24%
TcdB GH inh – inhibitors of Clostridioides difficile toxin B glycohydrolase; TcdB glycohydrolase enzymatic assay, plate reader; inhibition, % at 9.99 µM; 0.24% of 350,000 active; in the data active = inhibition above about 10%
Vc quorum ag – quorum light induction in luxS cqsA deficient V. cholerae | activation, % at 18.7 µM | 0.16% of 350,000 active | V. cholerae BH1578 lux reporter, luminescence, 6 h; in the data active = activation mostly above about 9.7%, no sharp cut-off
VHR inh abs – blocks human VHR1 dual specificity phosphatase; 0.52% of 290,000 active; inhibition, % at 13.3 µM; P51452; recombinant VHR phosphatase, pNPP absorbance; AID 1654; in the data active = inhibition above about 50%
SSB-PriA inh – blocks PriA binding to SSB C-terminal tail; AlphaScreen SSBct-PriA binding, biotinylated peptide; inhibition, % at 33 µM; 0.6% of 430,000 active; in the data active = inhibition mostly above about 37%, no sharp cut-off; inactive = mostly below about 20%
CCHF vOTU inh-1 – blocks the CCHF virus ovarian tumor domain protease; 0.55% of 370,000 active; CCHFV vOTU protease, Pep-AMC fluorescence; inhibition, % at 11.5 µM; AID 651958
CCHF vOTU inh-2 – confirmation of CCHF virus vOTU protease inhibitors; shares compounds with CCHF vOTU inh-1; 17% of 1,900 active; inhibition, % at 11.5 µM; Recombinant CCHFV vOTU, Pep-AMC fluorescence
Hits are given with their value; i = inactive; nt = no result shown. Cut-off read from the data, not from the text of the source, unless noted: active = inhibition above about 30%; inactive = the rest.

SMILES	PrPC surface inh	TcdB GH inh	Vc quorum ag	VHR inh abs	SSB-PriA inh	CCHF vOTU inh-1	CCHF vOTU inh-2
O=C(NCCN1C(=O)S/C(=C\c2ccc(OC(F)F)cc2)C1=O)C1=COCCO1	nt	nt	i	nt	i	nt	nt
O=[N+]([O-])c1ccc(Nc2ccccc2)c2nonc12	i	i	i	i	i	i	nt
Cc1ccc(NC(=O)NCc2n[nH]c(=O)c3ccccc23)cc1C	nt	nt	nt	nt	i	nt	nt
CC(C)Sc1ccc(C(=O)Nc2sccc2C#N)cc1	nt	nt	nt	nt	i	nt	nt
Cc1[nH]n(-c2ccccc2)c(=O)c1C(c1cccc([N+](=O)[O-])c1O)c1c(C)[nH]n(-c2ccccc2)c1=O	i	i	i	i	i	33	i
COc1ccc(CNc2ccc3cn[nH]c3c2)c(OC)c1OC	i	nt	i	i	i	40	i
CC(C)[C@H](NC(=O)c1ccccc1Cl)C(=O)Nc1nc(-c2ccccn2)cs1	i	i	i	i	i	i	nt
Cc1[nH][nH]c(=O)c1C(c1c(C)[nH][nH]c1=O)c1cn(Cc2ccccc2Cl)c2ccccc12	i	nt	i	i	i	66	i
O=C(CS(=O)(=O)c1cn(CC(=O)N2CCCC2)c2ccccc12)Nc1cc(C(F)(F)F)ccc1Cl	nt	nt	nt	nt	i	nt	nt
COc1ccc(Nc2ncnc3c2oc2ccccc23)cc1	i	nt	i	i	i	33.0	i
COc1cc(C)c2sc3ccccc3c(=O)c2c1NCCN(C)C	i	i	i	nt	nt	i	nt
O=C(CCc1ccccc1)Nc1ccncc1	i	nt	i	i	i	50	i
CC(=O)N(/N=C1\Sc2ccccc2C1=O)c1ccccc1C	i	nt	i	i	nt	47	38
O=C(CCn1cnc2ccccc2c1=O)N1CCC(COc2nc3ccccc3s2)CC1	nt	nt	nt	nt	i	nt	nt
Cn1cccc1Cc1n[nH]c(=S)n1-c1ccccc1	nt	nt	nt	nt	i	nt	nt
Cc1ccc(S(=O)(=O)N2[C@@H](c3ccc(Br)cc3)C(C(=O)O)=CC[C@H]2c2ccc(Cl)cc2)cc1	i	i	i	nt	i	39.5	i
O=C(O)c1cccc(NC2=C(n3nnc4ccccc43)C(=O)c3ccccc3C2=O)c1	i	i	i	i	i	79	85
O=C(c1ccccc1F)N1CCc2cc(S(=O)(=O)NC3CCCC3)ccc21	nt	nt	nt	nt	i	nt	nt
COc1cc2c(cc1OC)-c1c(OC)c(OC)cc3c1C(C2)N(C)CC3 (centres undefined)	i	i	i	i	i	38.4	50.7
CC(=O)c1cccc(NC(=O)N2CCCC2C(=O)Nc2cccc(C)c2)c1 (centres undefined)	i	nt	i	i	i	i	nt
Fc1ccc(NC(=S)Nc2cccc3cnccc23)cc1	i	i	i	i	i	50	65
CCN(c1ccc(OC)cc1)S(=O)(=O)c1cc(-c2cc(C)no2)ccc1OC	i	i	i	i	i	31	i
COCCn1c(SCC(=O)Nc2cccnc2Cl)nc2ccccc2c1=O	i	i	i	nt	i	31	i
COCCN1CSC(=S)N(Cc2ccco2)C1	i	nt	i	i	i	i	nt
Cc1cc(NC(=O)Cn2c(=O)c3c(N4CCN(C(=O)C5CC5)CC4)ccnc3n(C)c2=O)no1	nt	nt	nt	nt	i	nt	nt
SMILES	PrPC surface inh	TcdB GH inh	Vc quorum ag	VHR inh abs	SSB-PriA inh	CCHF vOTU inh-1	CCHF vOTU inh-2
Nc1ccc2nn(-c3cccc4ccccc34)nc2c1	i	nt	i	i	i	60	i
O=C(CSc1nc(=O)n(CCN2CCOCC2)c2c1CCCC2)Nc1ccccc1C(F)(F)F	nt	nt	nt	nt	i	nt	nt
O=C(CSCc1ccc(Cl)cc1)Nc1ccc(-c2nnc(-c3ccccc3)o2)cc1	i	nt	i	i	i	32	i
COc1ccc(CN2CCN(Cc3ccc(C(F)(F)F)cc3)CC2)cc1	i	i	i	i	i	i	nt
Cc1cc(C)nc(SCC(=O)N/N=C/c2cccn2-c2cccc(C(F)(F)F)c2)n1	i	nt	i	i	nt	30.1	i
COC(=O)c1ccc(OCC(=O)Nc2ccsc2C(=O)OC)cc1	i	i	i	i	i	i	nt
O=C1NC(=O)N(Cc2ccc(F)cc2)C(=O)/C1=C\c1ccc([N+](=O)[O-])s1	i	i	i	i	i	31.8	i
c1ccc2c(Cn3ccnc3)c[nH]c2c1	i	nt	i	i	i	i	nt
O=C(CSc1nnc(-c2ccccc2)n1Cc1ccco1)Nc1ccc(OCc2ccccc2)cc1	i	nt	nt	nt	nt	32	i
OC(c1ccc(Cl)c(F)c1)c1ncc(-c2cccc(C(F)(F)F)c2)[nH]1 (centres undefined)	i	i	i	nt	nt	36	i
Cc1cc2nn(CC(=O)Nc3cccc(C(F)(F)F)c3)c(=O)n2c(-c2ccccc2)n1	nt	nt	nt	nt	i	nt	nt
CCCCCCCCN1C(=O)[C@@H](CC(=O)NCCCCc2ccccc2)C[C@@]2(C(=O)OC)C1=C[C@H](COCc1ccccc1)O[C@@H]2C	i	nt	nt	nt	nt	i	nt
Cc1nc(-c2ccccc2NC(=O)c2cc(-c3ccc(F)cc3F)n[nH]2)cs1	nt	nt	nt	nt	i	nt	nt
CCOc1ccc(C(C)C)cc1S(=O)(=O)NCCCn1ncccc1=O	nt	nt	nt	nt	i	nt	nt
CCCc1sc(N)nc1-c1ccc(C)cc1	i	nt	i	i	i	33	i
C=CCn1c(O)c(N=NC(=O)CNC(=O)/C=C/c2ccc(OC)cc2)c2ccccc21	i	i	i	i	i	i	nt
COC(C)(CNC(=O)CSCc1ccccc1)c1cccc(Cl)c1 (centres undefined)	nt	nt	nt	nt	i	nt	nt
COc1ccc(S(=O)(=O)Nc2ccc3c(c2)C(=O)N(C)c2cc(C)ccc2O3)c(C)c1	nt	nt	nt	nt	i	nt	nt
Nc1c(C(=O)NCCCc2ccccc2)c2nc3ccccc3nc2n1Cc1cccs1	i	nt	i	i	i	109	i
CCC(=O)Nc1ccc2c(c1)C(=O)N(C)C[C@H](OC)[C@@H](C)CN(C(=O)NC(C)C)[C@@H](C)CO2	nt	i	nt	nt	nt	nt	nt
COc1ccccc1NC(=O)COC(=O)c1ccc([N+](=O)[O-])s1	i	i	i	i	i	79.9	100.0
COc1ccccc1OCC(O)Cn1nc(C)cc1C (centres undefined)	i	nt	i	nt	i	i	nt
Cc1oc(-c2ccccc2F)nc1CS(=O)(=O)CC(=O)NCCCN1CCc2ccccc2C1	i	i	i	i	i	i	nt
CCOP(=O)(OCC)C(Nc1cccc(C(F)(F)F)c1)c1ccc(C)cc1 (centres undefined)	i	i	i	i	i	30.3	i
Cc1ccc(NC2=C(N3CCOCC3)C(=O)c3ccccc3C2=O)cc1	i	nt	i	i	i	108	101
O=C(CCS(=O)(=O)c1ccc(Cl)cc1)NCCN1C(=O)S/C(=C\c2ccccc2F)C1=O	i	i	i	i	i	i	nt
CCN(CC)CCCN1C(=O)C(=O)/C(=C(/O)c2ccccc2)C1c1cc(OC)ccc1OC (centres undefined)	i	nt	i	i	nt	54	i
CO[C@@H](CNC(=O)CCc1ccc(S(C)(=O)=O)cc1)c1ccsc1	nt	nt	nt	nt	i	nt	nt
CC1=C(CC(=O)c2ccccc2)C(=O)c2ccccc2C1=O	i	nt	i	i	i	40	34
